This is a sample that favours compounds with a hit; in the whole collection about 2.8% have one here.
PvdQ acylase: blocks Pseudomonas aeruginosa PvdQ acylase activity | purified PvdQ acylase, fluorescence plate reader | inhibition, % at 10 µM | 340,000 compounds, 0.063% hits | AID 488965; in the data active = inhibition above about 30%, passing the limit was not always enough; inconclusive = no clear call, values can overlap the other calls;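 note: 0% = vehicle neutral wells and 100% = reference inhibitor wells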
CDK5 p35 inh: CDK5/p35 (human) kinase inhibition; 330,000 compounds, 0.01% hits; inhibition, % at 10 µM; Recombinant CDK5/p35, ADP-Glo luminescence, 60 min; AID 488839;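 active = highest replicate inhibition of at least 50% and at least 75% of replicates reaching 50%; inconclusive = only one of the two criteria met; inactive = both criteria failed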;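 note: plate controls were DMSO neutral control for no effect and GW8510 at 10 µM for full effect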
PglD inh: PglD (C. jejuni) enzyme inhibition | purified PglD enzyme, DTNB colorimetric CoA detection | inhibition, % at 12.5 µM | 360,000 compounds, 0.098% hits | AID 602405; in the data active = inhibition above about 16%, passing the limit was not always enough; inconclusive = no clear call, values can overlap the other calls
dFosB act-1: enhances mouse delta FosB homodimer DNA binding; purified delta FosB, TAMRA-CDK5 oligo fluorescence polarization; percent of positive-control signal above neutral wells; activation, % at 25 µM; 340,000 compounds, 0.99% hits; AID 493131;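 active = mean activation above about 17%, with every replicate also reaching it, limit read from the data, passing the limit was not always enough; inconclusive = only one of the two conditions met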
FGF22 binding: FGF22 (human) thermal shift binding. Q9HCT0. 340,000 compounds, 1.5% hits. recombinant FGF22 thermal shift, SYPRO orange fluorescence; percent of sucrose octasulfate shift, DMSO zero. AID 651658. activity (Tm shift, normalised), % at 9.99 µM;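 active = mean Tm shift, scaled 0 neutral to 100 positive control, at about 1.3% or above, every replicate too, limit read from the data; inconclusive = no clear call, values can overlap the other calls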
Target sequence (Q9HCT0 whole entry, looked up): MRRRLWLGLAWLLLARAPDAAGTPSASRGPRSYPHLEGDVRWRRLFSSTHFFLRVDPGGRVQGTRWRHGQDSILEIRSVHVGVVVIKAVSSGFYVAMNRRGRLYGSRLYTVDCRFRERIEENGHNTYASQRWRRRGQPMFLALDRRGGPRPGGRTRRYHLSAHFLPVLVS
SIRT5 block: inhibitors of human sirtuin-5 desuccinylase | Purified SirT5, succinyl-peptide AMC, trypsin-coupled fluorescence | AID 652115 | 330,000 compounds, 1.1% hits | inhibition, % at 15 µM; in the data active = inhibition above about 15%; inconclusive = no clear call, values can overlap the other calls
Target sequence (Q9NXA8 whole entry, looked up): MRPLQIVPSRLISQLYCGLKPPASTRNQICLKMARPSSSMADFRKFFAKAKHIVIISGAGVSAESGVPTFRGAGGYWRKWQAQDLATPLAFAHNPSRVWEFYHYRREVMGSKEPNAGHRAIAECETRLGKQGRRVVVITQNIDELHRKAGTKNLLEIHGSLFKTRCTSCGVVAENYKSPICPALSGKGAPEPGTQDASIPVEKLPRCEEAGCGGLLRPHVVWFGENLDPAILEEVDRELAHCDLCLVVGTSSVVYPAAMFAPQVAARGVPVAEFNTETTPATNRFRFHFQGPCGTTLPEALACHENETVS
dFosB act-2: activators of mouse delta FosB homodimer DNA binding; purified delta FosB, TAMRA-CDK5 oligo fluorescence polarization; normalised: neutral wells 0, positive control 100; shares compounds with dFosB act-1; activation, % at 24.9 µM; 2,400 tested, under 10 active; AID 588690;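 active = highest replicate activation at or above 34% and every replicate reaching that threshold; inconclusive = meets only one of the two criteria; inactive = meets neither criterion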;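 note: higher polarization means more probe DNA bound by delta FosB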
An asterisk follows results filed as active; ? = inconclusive; · = no result given; ! = a repeat was not active.

SMILES | PvdQ acylase | CDK5 p35 inh | PglD inh | dFosB act-1 | FGF22 binding | SIRT5 block | dFosB act-2
O=C(NC(=S)Nc1ccc2oc(=O)ccc2c1)c1cccc(F)c1 | -2 | 0 | -1 | 1 | 0 | -3 | ·
CCN(CC)CCN(C(=O)CCS(=O)(=O)c1ccccc1)c1nc2c(C)cc(C)cc2s1 | -11 | 0 | 0 | 56* | 0 | 1 | -2
COc1ccccc1N1CCN(C(=O)C(F)F)CC1 | -9 | 1 | 0 | -8 | · | · | ·
Cc1ccc(C)c(Nc2nn3c(=O)c4ccc(C(=O)NCc5cccnc5)cc4nc3s2)c1 | -15 | · | 3 | 99* | 0 | -3 | -1
Cc1ccc(CNC(=O)CSc2nnc3c(n2)[nH]c2ccccc23)cc1 | -20 | -2 | -7 | 28* | 0 | -1 | 7
COc1cc2ccccc2cc1C(=O)N(CCN(C)C)c1nc2c(F)cc(F)cc2s1 | -11 | 1 | -1 | 35* | 0 | -6 | 6
COc1cc(-c2cc(C(=O)Nc3cccc(S(=O)(=O)N(C)C)c3)c3ccccc3n2)cc(OC)c1OC | -4 | 0 | -17 | 41* | 0 | 1 | 5
CCOc1cc(CNCCCN2CCOCC2)cc(Br)c1OCc1ccccc1Cl | 5 | 0 | 0 | 21* | 0 | 2 | 1
O=C(Nc1ccc(Cl)cc1)NN1CC(=O)N(c2cccc(C(F)(F)F)c2)CC1=O | -14 | -3 | · | 31* | 0 | 2 | -1
Cc1ccc(S(=O)(=O)N(C)CCCC(=O)NC(C)(C)C)cc1 | -8 | 0 | 2 | 0 | 0 | 6 | ·
O=c1cc(/N=C/c2coc3c(ccc4ccccc43)c2=O)[nH]c(=S)[nH]1 | -6 | -2 | · | 43* | 0 | -2 | -1
C[C@@H](NC(=O)C[C@H]1C[C@@H]2c3cc(NS(C)(=O)=O)ccc3O[C@@H]2[C@@H](CO)O1)c1ccccc1 | · | · | -1 | · | 0 | 6 | ·
O=C(NCCc1ccc(Cl)cc1)c1cc(-c2ccccn2)nc2ccccc12 | -13 | · | -4 | 0 | 0 | 1 | ·
Cc1noc(C)c1S(=O)(=O)Nc1cccc2c1O[C@@H](CN(C)Cc1ccc(C(=O)Nc3ccccc3N)cc1)[C@@H](C)CN([C@@H](C)CO)C2=O | · | · | · | · | 0 | 8 | ·
CCCC(=O)Nc1ccc2c(c1)COC2=O | -6 | 1 | · | 0 | 0 | -2 | ·
C/C=C/c1ccc(C2[C@H]3CNC[C@@H]2N3Cc2cc(-c3ccccc3)on2)cc1 (some centres not stated) | · | · | · | · | · | 6 | ·
Cc1cccc(CNc2ncnc3ccc(-c4ccccc4Cl)cc23)c1 | -18 | 0 | -5 | -2 | 0 | -17 | ·
C[C@@H]1CN([C@H](C)CO)C(=O)c2cccc(NC(=O)c3ccc(-c4nccs4)cc3)c2O[C@@H]1CN(C)Cc1ccc(C(F)(F)F)cc1 | · | · | -4 | · | 0 | 17* | ·
O=C(C[C@H]1CC[C@@H](NC(=O)Nc2cc(F)ccc2F)[C@H](CO)O1)Nc1ccc(-c2ccccc2)cc1 | · | · | 0 | · | · | 2 | ·
Cc1cc(C)cc(NC(=O)CSc2nc(N)c(NC(=O)c3cccs3)c(=O)[nH]2)c1 | -10 | -1 | 1 | 31* | 0 | -2 | 6
CCN(CC)C(=O)c1cc(Cl)ccc1NC(=O)c1ccco1 | 6 | 1 | -5 | 2 | 0 | -3 | ·
COc1ccc(NC(=O)c2c[nH]c(=O)n(-c3ccc(C)c(C)c3)c2=O)c(OC)c1 | -10 | -1 | · | 35* | 0 | 10 | 4
C[C@H]1CN([C@@H](C)CO)C(=O)c2cc(NC(=O)Cn3cnnn3)ccc2O[C@H]1CN(C)C(=O)Nc1ccc(C(F)(F)F)cc1 | · | · | 0 | · | -1 | 4 | ·
O=C(Nc1cccc(NC(=O)c2ccco2)c1)c1ccc([N+](=O)[O-])cc1 | -7 | -1 | · | 20* | 0 | 1 | 4
COC(=O)c1ccc(/C=C2\Oc3ccccc3NC2=O)cc1 | -21 | -1 | 0 | 33* | 0 | -2 | -7
CC(C)NC(=O)N(C)C[C@H]1Oc2cc(C#Cc3ccc(F)cc3)ccc2S(=O)(=O)N([C@@H](C)CO)C[C@@H]1C | · | · | 0 | · | 0 | 8 | ·
